This is part of a sample that, as a whole, favours compounds with a hit. Of some 83,000 tested, about 20% had one in any assay.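 Assay: single dose, 48 h. Readout: percent growth (0 = no net growth; negative = cell death). Active: <10.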 A number with no mark means an inactive call. Active and inactive are the calls of the source.
How the values were obtained:
Test in all cases: NCI-60 one-dose screen, 48 h (100 = growth as untreated, 0 = no growth, -100 = all killed)
Details in all cases: 10 µM unless noted
HCT-15 colon = test system: HCT-15 colon
HT29 colon = test system: HT29 colon
SNB-75 CNS = test system: SNB-75 CNS
SNB-19 CNS = test system: SNB-19 CNS
U251 CNS = test system: U251 CNS
PC-3 prostate = test system: PC-3 prostate
SK-MEL-5 melanoma = test system: SK-MEL-5 melanoma
UACC-62 melanoma = test system: UACC-62 melanoma
LOX IMVI melanoma = test system: LOX IMVI melanoma
SK-MEL-28 melanoma = test system: SK-MEL-28 melanoma
EKVX NSCLC = test system: EKVX NSCLC
UO-31 renal = test system: UO-31 renal
TK-10 renal = test system: TK-10 renal
ACHN renal = test system: ACHN renal
CAKI-1 renal = test system: CAKI-1 renal
A498 renal = test system: A498 renal
CCRF-CEM leukemia = test system: CCRF-CEM leukemia
MOLT-4 leukemia = test system: MOLT-4 leukemia
SN12C renal = test system: SN12C renal

SMILES | growth (HCT-15 colon) | growth (HT29 colon) | growth (SNB-75 CNS) | growth (SNB-19 CNS) | growth (U251 CNS) | growth (PC-3 prostate) | growth (SK-MEL-5 melanoma) | growth (UACC-62 melanoma) | growth (LOX IMVI melanoma) | growth (SK-MEL-28 melanoma) | growth (EKVX NSCLC) | growth (UO-31 renal) | growth (TK-10 renal) | growth (ACHN renal) | growth (CAKI-1 renal) | growth (A498 renal) | growth (CCRF-CEM leukemia) | growth (MOLT-4 leukemia) | growth (SN12C renal)
O=C(Nc1cn[nH]c1-c1nc2ccc(CN3CCOCC3)cc2[nH]1)NC1CC1 | 50.2% | 16.3% | -42.1% (active) | 19.5% | 18.6% | 38.5% | 36.1% | 25.1% | 1.79% (active) | 39.5% | 68.5% | -22.1% (active) | 44% | 36.1% | 23.2% | -15.5% (active) | 13.9% | -5.45% (active) | 
CCc1nc(C(N)=O)c(Nc2ccc(N3CCC(N4CCN(C)CC4)CC3)c(OC)c2)nc1NC1CCOCC1 | 25% | -23.9% (active) | -45.3% (active) | 29.8% | 32% | 36.3% | 66.4% | 25.3% | -84.9% (active) | 24% | 46.6% |  | 25.4% | 29% | 20.2% | -92.6% (active) | 6.04% (active) | 17.2% | 29.2%
Nc1cc(C(F)(F)F)c(-c2cc(N3CCOCC3)nc(N3CCOCC3)n2)cn1 | -10% (active) | -29.2% (active) | -69% (active) | 0.838% (active) | -2.08% (active) | -10.4% (active) | -75.5% (active) | -72.7% (active) | -44.6% (active) | -47.5% (active) | -13.4% (active) | -34.4% (active) | -35.4% (active) | -8.54% (active) | -25.1% (active) | -80.4% (active) | 4.63% (active) | -11.9% (active) | 
O=C(Cn1ccnc1)Nc1ccc(-c2nc3ccccc3s2)cc1 | 87% | 93.3% | 88.8% | 76.5% | 71.9% | 65.9% | 39.2% | 82.9% | 73.4% | 105% | 61.4% | 60.4% | 81.8% | 90.3% | 66.2% |  | 69.1% | 68.1% | 
Cc1csc(-c2nnc(Nc3ccc(Oc4ncccc4-c4ccnc(N)n4)cc3)c3ccccc23)c1 | 37.6% | 10.1% | 61.9% | 43.3% | 37.7% | 59.9% | 54.1% | 21.1% | 25.7% | 18.9% | 64.8% |  | 39.7% | 38.8% | 50.8% | 56.1% |  | 32.3% | 52.1%
O=C(/C=C/c1ccc2c(c1)OCO2)c1c(O)c2ccccc2oc1=O | 97.1% | 96.6% | 87.7% | 115% | 101% | 95.9% | 111% | 96.7% | 94.6% | 112% | 108% |  | 113% | 102% | 95% | 107% | 103% | 77.6% | 106%
COCC(=O)NC/C=C/c1ccc2ncnc(Nc3ccc(Oc4ccc(C)nc4)c(C)c3)c2c1 | 33.3% | 12.2% | 57.2% | 77.9% | 62.9% | 74.1% | 13.1% | 7.95% (active) | 31.7% | 12.2% | 38.9% | 16.8% | 5.8% (active) |  | 18.6% | 24.6% | 79.2% | 29.3% | 
COC1CCC(N2C(=O)CNc3ncc(-c4ccc(C(C)(C)O)nc4)nc32)CC1 (configuration not stated) | 10.1% | 5.39% (active) | -22.7% (active) | 13.5% | 2.23% (active) | 8.06% (active) | -45.2% (active) | -21% (active) | 2.43% (active) | -8.74% (active) | 10.9% | -10.7% (active) | -13.4% (active) | 7.04% (active) | -1.6% (active) | -23.8% (active) | 11.4% | 0.972% (active) | 
Oc1ccc(C(c2ccc(O)cc2)C(Cl)(Cl)Cl)cc1 | 93.4% | 110% | 66.4% | 99.9% | 106% | 75.2% | 100% | 79.8% | 87.6% | 113% | 82.5% |  | 105% | 92.3% | 105% | 87.5% | 76.5% | 70.5% | 84.8%
CN1CC[C@@H](c2c(O)cc(O)c3c(=O)cc(-c4ccccc4Cl)oc23)[C@@H]1CO | 3.39% (active) | -12.6% (active) | -63.9% (active) | 10.2% | 4.32% (active) | 1.22% (active) | -9% (active) | -51.4% (active) | 6.25% (active) | -25.6% (active) | 0.493% (active) |  | 5.71% (active) | 4.44% (active) | 5.86% (active) | -60.4% (active) | 13.4% | 1.59% (active) | 12.4%
CCc1cnn2c(NCc3ccc[n+]([O-])c3)cc(N3CCCC[C@H]3CCO)nc12 | 0.896% (active) | -29.3% (active) | -74.4% (active) | 6.92% (active) | -8.91% (active) | -20.5% (active) | -40.2% (active) | -70.7% (active) | 5% (active) | -34.3% (active) | -11.2% (active) |  | -16% (active) | 2.95% (active) | 6.71% (active) | -60.4% (active) | -0.938% (active) | -9.3% (active) | 4.31% (active)
CS(=O)(=O)N1CCc2c(-c3cnc(N)nc3)nc(N3CCOCC3)nc21 | 9.65% (active) | 6.31% (active) | -45.1% (active) | 16.1% | 12.4% | 10.1% | -3.03% (active) | -41.1% (active) | 1.28% (active) | -15.9% (active) | 10.2% | -21.8% (active) | -21.4% (active) |  | -8.15% (active) | -49.9% (active) | 22.2% | 9.81% (active) | 
O=C(Nc1cnn2ccc(N3CCC[C@@H]3c3cc(F)ccc3F)nc12)N1CC[C@H](O)C1 | 92.6% | 74.1% | 29.1% | 92% | 85.7% | 89.4% | 97.8% | 99% | 80.1% | 109% | 99.5% |  | 99.8% | 103% | 88.3% | 2.72% (active) | 95.5% | 96.8% | 81.1%
Cc1ccccc1N1C(c2ccccc2)=NNC12C=CC(=O)C=C2Cl (configuration not stated) | 108% | 96.2% | 96.3% | 106% | 94.2% | 96.2% | 115% |  | 98.7% | 101% | 111% | 88.8% | 109% | 100% | 105% | 109% | 101% | 94.7% | 96.3%
O=C(COc1cccc(/C=C2\Cc3ccc(Cl)cc3C2=O)c1)Nc1nccs1 | 91.9% | 102% | 76.6% | 85.9% | 96.7% | 88% | 93.1% |  | 78% | 124% | 98.1% | -68% (active) | 142% | 91.8% | 78.2% | 98.3% | 77.1% | 37.3% | 89.3%
COc1ccc(Nc2ncccc2NC(=O)c2cn(Cc3cccc(Oc4ccccc4)c3)nn2)cc1 | 78.3% | 101% | 83.8% | 95.3% | 89.8% | 69.8% | 76.2% |  | 86.6% | 102% | 86.6% | 63.7% | 99.6% | 99.5% | 87.3% | 81.5% | 91.4% | 65.3% | 92.3%
CO[C@H]1C[C@@H]2CC[C@@H](C)[C@@](O)(O2)C(=O)C(=O)N2CCCC[C@H]2C(=O)O[C@H]([C@H](C)C[C@@H]2CC[C@@H](OC(=O)C(C)(CO)CO)[C@H](OC)C2)CC(=O)[C@H](C)/C=C(\C)[C@@H](O)[C@@H](OC)C(=O)[C@H](C)C[C@H](C)\C=C/C=C/C=C/1C | 27.3% | 4.55% (active) | -0.0597% (active) | 30.6% | 19.4% | 18.1% | 12.9% |  | 22.5% | 34.2% | 36.8% | 15.3% | 26.1% | 32.6% | 30.9% | 8.36% (active) | 16.2% | 0.877% (active) | 34.8%
